In PubChem BioAssay (NCI) one finds growth data, which are given here for eight compounds.

Some test systems named below: HCT-15 colon; HT29 colon; SNB-75 CNS; SNB-19 CNS; U251 CNS; PC-3 prostate; SK-MEL-5 melanoma; LOX IMVI melanoma; SK-MEL-28 melanoma; SK-MEL-2 melanoma; SN12C renal; UO-31 renal; ACHN renal; CAKI-1 renal; A498 renal; HL-60(TB) leukemia; CCRF-CEM leukemia; EKVX NSCLC; TK-10 renal; UACC-62 melanoma.
Holding throughout (assay): NCI-60 one-dose screen, 48 h (100 = growth as untreated, 0 = no growth, -100 = all killed)
Settings in all cases: 10 µM unless noted

Values joined by “and” are separate entries in the source; they are usually repeats but may differ in a detail not shown here. Equal entries are not always repeated. The panel holds about 83,000 compounds, 20% with a hit somewhere; the sample as a whole holds those more often.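 Note: values are percent growth. 100 is the growth of untreated cells, values between 100 and 0 indicate rising inhibition; between -100 and 0 indicates cell death.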 Unmarked numbers belong to inactive results. Active and inactive are the calls of the source. The calls were made as follows: active = growth percent below 10; inactive = the rest.

Turning to `CC(Oc1ccc(-c2ccccc2)cc1)C(=O)O` (stereo unspecified), the growth is 108% in the assay with HCT-15 colon; 103% in the assay with HT29 colon; 91.6% in the assay with SNB-75 CNS; 97% with SNB-19 CNS; 97.4% in the assay with U251 CNS; 101% in the assay with PC-3 prostate. The growth in the assay on SK-MEL-5 melanoma was 97%; with LOX IMVI melanoma it was 104%; in the assay with SK-MEL-28 melanoma it was 110%; in the assay with SK-MEL-2 melanoma, 107%; in the assay with SN12C renal, 104%; in the assay with UO-31 renal, 91.8%. Further, the growth with ACHN renal is 104%; in the assay with CAKI-1 renal it was 99.2%; with A498 renal it was 77.7%; with HL-60(TB) leukemia, 97.3%; with CCRF-CEM leukemia it was 98.4%.
On to `O=C/C=C/c1ccco1`, for which the growth with HCT-15 colon is 106%; in the assay with HT29 colon, 95.1%; in the assay with SNB-75 CNS, 80.5%; in the assay with SNB-19 CNS, 106%; in the assay with U251 CNS it was 95.1%; in the assay with PC-3 prostate, 83.7%. Besides, the growth was 113% in the assay on SK-MEL-5 melanoma; 98.2% in the assay on LOX IMVI melanoma; 114% in the assay with SK-MEL-28 melanoma; 108% with SK-MEL-2 melanoma; 100% in the assay with EKVX NSCLC; 101% in the assay with SN12C renal. Besides, the growth in the assay on UO-31 renal is 88.9%; in the assay on TK-10 renal it was 97.7%; in the assay with ACHN renal, 109%; in the assay on CAKI-1 renal it was 95.6%; in the assay on A498 renal, 96.9%; with HL-60(TB) leukemia it was 88.2%. Also, in the assay on CCRF-CEM leukemia, the growth is 100%.
`C[C@]12CC[C@@H](OC(=O)N(CCCl)N=O)C[C@@H]1CC[C@@H]1[C@@H]2CC[C@]2(C)C(=O)CC[C@@H]12`: the growth in the assay with HCT-15 colon was 72.8%; in the assay on HT29 colon, 57.9%; with SNB-75 CNS, 63.4%; in the assay on SNB-19 CNS, 37.5%; in the assay with U251 CNS it was 34.5%; in the assay on PC-3 prostate, 45.6%. Moreover, the growth with SK-MEL-5 melanoma was 56.8%; in the assay on UACC-62 melanoma, 30.4%; in the assay with LOX IMVI melanoma it was 46.4%; with SK-MEL-2 melanoma, 37.8%; in the assay with EKVX NSCLC, 59.8%; in the assay with SN12C renal, 43%. For the same compound, the growth was 49.9% in the assay on UO-31 renal; 81.8% with TK-10 renal; 21.7% with ACHN renal; 20.7% in the assay on CAKI-1 renal; -10.1% (active) in the assay with A498 renal; -21.8% (active) with HL-60(TB) leukemia. The growth with CCRF-CEM leukemia is 26.6%.
For `CO[C@@H]([CH2][Hg][O]C(=O)c1ccccc1)[C@@H]([CH2][Hg][O]C(=O)c1ccccc1)OC`, the growth in the assay with HCT-15 colon was -93.1% (active); in the assay on HT29 colon it was 95.7%; in the assay with SNB-75 CNS, 85.6%; in the assay with U251 CNS, 93.3%; with PC-3 prostate it was 88.7%; in the assay with SK-MEL-5 melanoma, 86.5%. Besides, the growth in the assay with UACC-62 melanoma is 95.2%; in the assay on LOX IMVI melanoma, 36%; in the assay on SK-MEL-28 melanoma, 112%; in the assay with SK-MEL-2 melanoma it was 105%; in the assay with EKVX NSCLC, 110%; in the assay on SN12C renal it was 98.2%. Further, the growth in the assay with UO-31 renal was 88.8%; in the assay with TK-10 renal it was 128%; in the assay on ACHN renal, 99%; in the assay on CAKI-1 renal, 94.3%; in the assay on A498 renal it was 117%.
Regarding `O=C(NC1=NCC[Se]1)c1ccccc1O`, the growth in the assay with HCT-15 colon is 82%; in the assay on HT29 colon, 92.1%; in the assay with SNB-75 CNS, 67.3%; in the assay with U251 CNS, 44%; in the assay on PC-3 prostate, 54.9%; in the assay on SK-MEL-5 melanoma, 80.9%. Besides, the growth was 76.2% in the assay on UACC-62 melanoma; 42.9% in the assay on LOX IMVI melanoma; 61.3% in the assay on SK-MEL-28 melanoma; 83% with SK-MEL-2 melanoma; 73% with EKVX NSCLC; 68.4% with SN12C renal. In addition, the growth in the assay on UO-31 renal is 17.8%; with TK-10 renal it was 56.7%; in the assay with ACHN renal, 79.8%; in the assay with CAKI-1 renal, 50.8%; in the assay on A498 renal, 88.5%; in the assay on HL-60(TB) leukemia, 58.8%. Moreover, in the assay with CCRF-CEM leukemia, the growth is 21.8%.
For `CN1[C@@H](CC(=O)c2ccccc2)CCC[C@H]1CC(=O)c1ccccc1`, the growth in the assay on HCT-15 colon was 97.1%; with HT29 colon, 108%; in the assay with SNB-75 CNS, 90.6%; in the assay with SNB-19 CNS it was 98.4%; in the assay on U251 CNS, 103%; with PC-3 prostate, 93%. Also, the growth in the assay on SK-MEL-5 melanoma is 102%; in the assay with UACC-62 melanoma, 97.7%; in the assay on LOX IMVI melanoma, 93.8%; with SK-MEL-2 melanoma, 42.8%; in the assay with EKVX NSCLC it was 96.7%; in the assay on SN12C renal, 96.6%. For the same compound, the growth with UO-31 renal was 83.7%; in the assay on ACHN renal, 97.3%; in the assay with CAKI-1 renal it was 101%; in the assay on A498 renal, 115%; with HL-60(TB) leukemia, 116%; in the assay on CCRF-CEM leukemia, 111%.
Consider `O=P(O)(Nc1ccccc1)Nc1ccccc1`, for which the growth in the assay on HCT-15 colon was 119%; in the assay on HT29 colon, 94.3%; in the assay on SNB-75 CNS it was 81.9%; in the assay with SNB-19 CNS, 95.3%; in the assay on U251 CNS, 99.3%; in the assay with PC-3 prostate, 91.5%. Besides, the growth is 94.4% with SK-MEL-5 melanoma; 91.8% with UACC-62 melanoma; 92.7% in the assay on LOX IMVI melanoma; 134% in the assay with SK-MEL-2 melanoma; 80.6% in the assay on EKVX NSCLC; 99.9% in the assay on SN12C renal. Besides, the growth in the assay with UO-31 renal is 81.7%; in the assay with TK-10 renal, 106%; in the assay with ACHN renal, 95.9%; in the assay with CAKI-1 renal, 77.2%; in the assay with A498 renal, 89.3%; in the assay on HL-60(TB) leukemia, 74%. Moreover, in the assay on CCRF-CEM leukemia, the growth was 99.3%.
Turning to `Cc1cc(N(CCCl)CCCl)ccc1/C=N\NC(=O)c1cccnc1`, the growth with HCT-15 colon was 93% and 85.1%; with HT29 colon, 90.9% and 101%; in the assay with SNB-75 CNS, 71.5% and 86.4%; with SNB-19 CNS it was 94.1% and 105%; in the assay with U251 CNS, 82.9% and 93.2%; with PC-3 prostate, 84.3% and 77.6%. In addition, the growth with SK-MEL-5 melanoma was 88.8% and 79.1%; in the assay on UACC-62 melanoma, 45% and 60.5%; in the assay with LOX IMVI melanoma, 69.4%; with SK-MEL-2 melanoma, 77.4% and 114%; in the assay on EKVX NSCLC, 97.9% and 95.8%; in the assay on SN12C renal, 67.8% and 75.5%. Also, the growth was 80.3% and 83.4% in the assay with UO-31 renal; 89.2% and 103% in the assay with TK-10 renal; 72.6% and 84% in the assay on ACHN renal; 36.2% and 41.5% in the assay on CAKI-1 renal; -85.4% (active) and -89.4% (active) in the assay with A498 renal; 60.2% and 62.1% in the assay with CCRF-CEM leukemia.
